Outcome and AC50 data for 5 compounds are collected here from PubChem BioAssay (EPA / NIEHS).

Calls of active or inactive are those of the source. Rule for the calls: active = hit-call score of the fitted dose curve at least 0.9, where 1 is the maximum; inactive = score below 0.9.

A short description of test [1]: ATG_E_Box_CIS: Attagene CIS-FACTORIAL HepG2 Assay for human Enhancer Box (E-box) (AID 2282936). The note with it: HepG2 E-box cis-reporter transcription, actives raise or lower the signal. In outline:
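Fluorescent reporter fragments separated by capillary electrophoresis gave the signal; mRNA came from HepG2 cells transfected with cis-element reporters and treated 24 h. Curves fitted bidirectionally relative to DMSO controls.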

The nature of test [2]: ATG_M_61_CIS: Attagene CIS-FACTORIAL HepG2 Assay for M61 Transcription Factor (Internal Marker) (AID 2282937). The note with it: HepG2 Attagene CIS-FACTORIAL M61 internal marker reporter; actives raise or lower the signal. In outline:
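Cells were transfected with reporter units under cis-regulatory promoters, treated with chemicals for 24 h, then lysed for RNA. Reporter transcripts were quantified by RT-PCR and capillary electrophoresis, and activity was fitted bidirectionally against DMSO.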

The nature of test [3]: ATG_EGR_CIS: Attagene CIS-FACTORIAL HepG2 Assay for human Early Growth Response 1 (EGR1) (AID 2282938). The note with it: HepG2 Attagene CIS-FACTORIAL EGR reporter mRNA; actives raise or lower the signal. The gist of the method:
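Endogenous TF activity in HepG2 liver cells was gauged through cis-promoter reporter constructs transiently transfected. After 24 h dosing, reporter mRNA was quantified by RT-PCR and capillary electrophoresis, and curves fitted in both directions versus DMSO.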

Test [4] in a line: ATG_M_19_CIS: Attagene CIS-FACTORIAL HepG2 Assay for M19 Transcription Factor (Internal Marker) (AID 2282939). The note with it: HepG2 Attagene CIS-FACTORIAL M19 internal marker reporter; actives raise or lower the signal. The gist of the method: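 Chemical-treated HepG2 (24 h) with MRTU constructs; reporter transcripts detected by fluorescent RT-PCR fragment analysis on capillary electrophoresis. Internal background marker, DMSO as baseline.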

Test [5] is described as follows: ATG_Ets_CIS: Attagene CIS-FACTORIAL HepG2 Assay for human Erythroblast Transformation Specific (ETS) (AID 2282941). The note with it: HepG2 ETS cis-reporter transcription, actives raise or lower the signal. The gist of the method:
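Endogenous transcription factor activity read as reporter mRNA via RT-PCR and capillary electrophoresis, with gain or loss fitted bidirectionally against DMSO. Human HepG2 liver cells, transiently transfected CIS reporter constructs, 24 h exposure.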

Test [6] addresses Hepatocyte nuclear factor 3-beta (Homo sapiens) (UniProt Q9Y261). Nature of the test: ATG_FoxA2_CIS: Attagene CIS-FACTORIAL HepG2 Assay for human Forkhead box A2 (FOXA2) (AID 2282942). The note with it: HepG2 cis-reporter transcription factor activity, 24 h; actives raise or lower the signal. The gist of the method: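 Endogenous transcription factor activity was read in HepG2 cells carrying transiently transfected cis-promoter reporter units. After 24 h dosing, reporter mRNA was quantified by RT-PCR and capillary electrophoresis, and values fitted bidirectionally versus DMSO.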

Test [7] is described as follows: ATG_FoxO_CIS: Attagene CIS-FACTORIAL HepG2 Assay for human Forkhead box O (FoxO) (AID 2282943). The note with it: HepG2 Attagene cis-reporter, FoxO element, mRNA; actives raise or lower the signal. The gist of the method: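 HepG2, transient MRTU transfection (cis element, endogenous TFs). Dose 24 h. TriZol RNA → oligo(dT) RT → PCR → 6-FAM primer extension → HpaI cut → CE. Gain/loss vs DMSO.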

Test [8] in a line: ATG_GATA_CIS: Attagene CIS-FACTORIAL HepG2 Assay for human GATA Binding Protein (AID 2282944). The note with it: HepG2 GATA cis-element reporter, Attagene multiplex mRNA; actives raise or lower the signal. The gist of the method: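 Transfected cis-reporter HepG2 cells were treated with chemicals for 24 hours. Total RNA was then converted to cDNA, amplified with reporter-specific primers and analysed by fluorescent capillary electrophoresis, using DMSO-treated wells as baseline.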

Test [9] is described as follows: ATG_GLI_CIS: Attagene CIS-FACTORIAL HepG2 Assay for human Zinc Finger Protein GLI1 (AID 2282945). The note with it: HepG2, Attagene cis-factorial reporter mRNA, GLI element; actives raise or lower the signal. In outline: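 Bidirectional curve fits relative to DMSO, using reporter mRNA levels from RT-PCR plus capillary electrophoresis. Cells were HepG2 transiently carrying cis-regulated reporter constructs, harvested 24 h after dosing.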

A short description of test [10]: ATG_GRE_CIS: Attagene CIS-FACTORIAL HepG2 Assay for human Glucocorticoid Response Elements (GRE) (AID 2282947). The note with it: HepG2 GRE cis-reporter, Attagene multiplex mRNA; actives raise or lower the signal. In outline:
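Multiplexed cis-reporter mRNA induction, HepG2, 24 h post-dose. RT-PCR, FAM-labelled, HpaI-digested amplicons by CE. Bidirectional fit vs DMSO.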

Test [11] can be described thus: ATG_M_32_CIS: Attagene CIS-FACTORIAL HepG2 Assay for M32 Transcription Factor (Internal Marker) (AID 2282949).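 Note: background control marker of the multiplexed CIS panel rather than a real target.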 The note with it: HepG2 Attagene cis-factorial M32 reporter, mRNA; actives raise or lower the signal. In outline:
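Transient MRTU transfection of HepG2; 24 h compound treatment; TriZol RNA, oligo(dT) RT, reporter PCR, 6-FAM primer extension, HpaI cut, CE. Gain/loss of signal vs DMSO.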

A short description of test [12]: ATG_M_06_CIS: Attagene CIS-FACTORIAL HepG2 Assay for M06 Transcription Factor (Internal Marker) (AID 2282950). The note with it: HepG2 Attagene CIS-FACTORIAL M06 internal marker reporter; actives raise or lower the signal. The gist of the method:
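Cells (HepG2, transiently carrying cis-driven reporter units) receive chemical for 24 h before RNA isolation. Reporter cDNA is PCR-amplified, FAM-labelled by primer extension, HpaI-digested and sized on a capillary analyser.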

For test [13], the target named is Hepatocyte nuclear factor 6 (Homo sapiens) (UniProt Q9UBC0). Put plainly: ATG_HNF6_CIS: Attagene CIS-FACTORIAL HepG2 Assay for human Hepatocyte Nuclear Factor 6 (HNF6) (AID 2282952). The note with it: HepG2 Attagene cis-factorial HNF6 reporter transcription; actives raise or lower the signal. In outline:
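Readout: fluorescent reporter-transcript fragments resolved by capillary electrophoresis after RT-PCR, reflecting endogenous factor activity in transfected HepG2. Exposure 24 h. Gain or loss of signal fitted bidirectionally against DMSO.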

Test [14] deals with Heat shock factor protein 1 (Homo sapiens) (UniProt Q00613). Put plainly: ATG_HSE_CIS: Attagene CIS-FACTORIAL HepG2 Assay for human Heat Shock Transcription Factor 1 (HSE) (AID 2282953). The note with it: HepG2 HSE cis-reporter, Attagene RNA transcription; actives raise or lower the signal. The gist of the method: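 Liver-derived HepG2 cells carry transiently introduced multiple reporter units governed by cis promoters. Reporter RNA measured 24 h post-dose through reverse transcription, PCR amplification, fluorescent labelling and capillary electrophoresis, normalised to DMSO.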
Heat shock factor protein 1 (Homo sapiens), sequence (Q00613 whole entry, looked up): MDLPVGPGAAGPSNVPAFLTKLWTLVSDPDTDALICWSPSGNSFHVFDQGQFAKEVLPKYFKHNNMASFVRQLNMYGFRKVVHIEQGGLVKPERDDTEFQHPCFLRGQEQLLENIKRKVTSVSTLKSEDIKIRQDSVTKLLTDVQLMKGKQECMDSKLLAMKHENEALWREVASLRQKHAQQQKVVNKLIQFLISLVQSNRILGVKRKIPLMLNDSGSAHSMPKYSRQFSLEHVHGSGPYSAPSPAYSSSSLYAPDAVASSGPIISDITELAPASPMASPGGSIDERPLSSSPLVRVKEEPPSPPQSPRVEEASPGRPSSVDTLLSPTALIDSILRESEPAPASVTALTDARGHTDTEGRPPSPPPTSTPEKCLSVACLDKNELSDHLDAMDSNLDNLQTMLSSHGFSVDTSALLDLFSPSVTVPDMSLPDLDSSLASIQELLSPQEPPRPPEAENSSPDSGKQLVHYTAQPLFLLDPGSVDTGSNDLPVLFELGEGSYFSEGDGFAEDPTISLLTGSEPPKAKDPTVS

Test [15] in a line: ATG_MRE_CIS: Attagene CIS-FACTORIAL HepG2 Assay for human Metal Responsive Element (MRE) (AID 2282954). The note with it: HepG2 MRE cis-reporter transcription, Attagene multiplex; actives raise or lower the signal. The gist of the method:
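Multiplexed cis-reporter assay in human HepG2 liver cells, 24 h incubation with test chemical. Reporter transcripts measured by RT-PCR and capillary electrophoresis; values from bidirectional curve fitting versus DMSO.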

A short description of test [16]: ATG_PBREM_CIS: Attagene CIS-FACTORIAL HepG2 Assay for human Phenobarbital-responsive Enhancer Module (PBREM) (AID 2282955). The note with it: HepG2 PBREM cis-reporter, Attagene multiplexed transcription; actives raise or lower the signal. The gist of the method:
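Fluorescence of labelled reporter cDNA fragments, resolved by capillary electrophoresis, gives mRNA induction in transfected HepG2 cells treated for 24 h; DMSO serves as negative control and baseline.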

Test [17] can be described thus: ATG_ISRE_CIS: Attagene CIS-FACTORIAL HepG2 Assay for human Interferon Regulatory Factor 1 (IRF1) binding to an Interferon-Stimulated Response Element (ISRE) (AID 2282948). The note with it: HepG2 ISRE cis-reporter (Attagene), mRNA transcription readout; actives raise or lower the signal. In outline:
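Endogenous transcription factor activity read as reporter transcript abundance via RT-PCR and capillary electrophoresis. HepG2 cells transiently transfected, 24 h chemical exposure. Gain or loss fitted against DMSO baseline.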

The target in test [18] is Hypoxia-inducible factor 1-alpha (Homo sapiens) (UniProt Q16665). Nature of the test: ATG_HIF1a_CIS: Attagene CIS-FACTORIAL HepG2 Assay for human Hypoxia Inducible Factor 1 (HIF1A) (AID 2282951). The note with it: HepG2 Attagene cis-factorial HIF1a reporter transcription; actives raise or lower the signal. In outline:
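Measures endogenous transcription-factor activity through cis-regulated reporter mRNA in HepG2. Cells dosed 24 h; transcripts quantified by RT-PCR with 6-FAM-labelled products separated by capillary electrophoresis; DMSO serves as negative control.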

Test [19] deals with Bile acid receptor (Homo sapiens) (UniProt Q96RI1). Nature of the test: ATG_IR1_CIS: Attagene CIS-FACTORIAL HepG2 Assay for human Nuclear Receptor Subfamily 1 Group H Member 4 (NR1H4), IR1 submotif (AID 2282946). The note with it: IR1 reporter transcription, actives raise or lower the signal. The gist of the method:
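HepG2 cells transiently transfected with multiplexed cis-element reporter units read endogenous transcription factor activity. After 24 h compound exposure, reporter mRNA was quantified by RT-PCR, fluorescent labelling, HpaI digestion and capillary electrophoresis; bidirectional fitting versus DMSO baseline.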

Hepatocyte nuclear factor 6 (Homo sapiens), sequence (Q9UBC0 whole entry, looked up, the tested form may be a part): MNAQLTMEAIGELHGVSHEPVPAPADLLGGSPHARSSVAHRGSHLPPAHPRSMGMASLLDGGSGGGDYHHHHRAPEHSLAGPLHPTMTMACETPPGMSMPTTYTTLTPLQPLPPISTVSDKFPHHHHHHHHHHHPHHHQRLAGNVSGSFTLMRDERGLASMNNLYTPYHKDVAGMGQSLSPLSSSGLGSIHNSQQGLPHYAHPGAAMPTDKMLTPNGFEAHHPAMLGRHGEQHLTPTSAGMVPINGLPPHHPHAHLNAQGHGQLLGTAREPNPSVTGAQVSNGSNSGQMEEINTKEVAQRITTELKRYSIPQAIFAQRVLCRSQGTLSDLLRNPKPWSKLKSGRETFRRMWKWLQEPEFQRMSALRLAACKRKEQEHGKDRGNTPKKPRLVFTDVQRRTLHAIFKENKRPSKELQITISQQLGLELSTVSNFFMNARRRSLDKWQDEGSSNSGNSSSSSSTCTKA
Hepatocyte nuclear factor 3-beta (Homo sapiens), sequence (Q9Y261 whole entry, looked up): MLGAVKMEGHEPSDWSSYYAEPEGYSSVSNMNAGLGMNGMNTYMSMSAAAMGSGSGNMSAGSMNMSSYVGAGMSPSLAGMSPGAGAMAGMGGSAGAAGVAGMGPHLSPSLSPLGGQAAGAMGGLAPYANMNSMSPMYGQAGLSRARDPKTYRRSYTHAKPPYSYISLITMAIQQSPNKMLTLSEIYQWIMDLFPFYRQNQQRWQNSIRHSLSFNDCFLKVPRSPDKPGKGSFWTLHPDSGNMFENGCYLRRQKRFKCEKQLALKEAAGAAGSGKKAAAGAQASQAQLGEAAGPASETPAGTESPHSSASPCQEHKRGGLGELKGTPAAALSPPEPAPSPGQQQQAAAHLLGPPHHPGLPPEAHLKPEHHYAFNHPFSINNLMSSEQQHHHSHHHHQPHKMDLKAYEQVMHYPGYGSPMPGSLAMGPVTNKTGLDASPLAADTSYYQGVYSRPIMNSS
Bile acid receptor (Homo sapiens), sequence (Q96RI1 whole entry, looked up): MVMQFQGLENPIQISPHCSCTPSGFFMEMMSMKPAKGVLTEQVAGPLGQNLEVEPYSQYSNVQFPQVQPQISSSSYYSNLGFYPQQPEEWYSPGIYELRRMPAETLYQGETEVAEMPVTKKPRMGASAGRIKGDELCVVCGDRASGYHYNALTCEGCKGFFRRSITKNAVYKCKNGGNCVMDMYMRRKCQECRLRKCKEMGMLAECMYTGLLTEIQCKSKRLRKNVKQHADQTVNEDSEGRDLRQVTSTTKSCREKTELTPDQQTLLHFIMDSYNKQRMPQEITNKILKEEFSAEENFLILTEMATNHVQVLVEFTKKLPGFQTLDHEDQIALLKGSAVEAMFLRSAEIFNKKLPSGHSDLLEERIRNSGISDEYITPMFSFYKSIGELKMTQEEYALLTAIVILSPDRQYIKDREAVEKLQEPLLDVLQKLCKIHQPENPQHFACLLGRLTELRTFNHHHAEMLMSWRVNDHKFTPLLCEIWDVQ
Hypoxia-inducible factor 1-alpha (Homo sapiens), sequence (Q16665 whole entry, looked up): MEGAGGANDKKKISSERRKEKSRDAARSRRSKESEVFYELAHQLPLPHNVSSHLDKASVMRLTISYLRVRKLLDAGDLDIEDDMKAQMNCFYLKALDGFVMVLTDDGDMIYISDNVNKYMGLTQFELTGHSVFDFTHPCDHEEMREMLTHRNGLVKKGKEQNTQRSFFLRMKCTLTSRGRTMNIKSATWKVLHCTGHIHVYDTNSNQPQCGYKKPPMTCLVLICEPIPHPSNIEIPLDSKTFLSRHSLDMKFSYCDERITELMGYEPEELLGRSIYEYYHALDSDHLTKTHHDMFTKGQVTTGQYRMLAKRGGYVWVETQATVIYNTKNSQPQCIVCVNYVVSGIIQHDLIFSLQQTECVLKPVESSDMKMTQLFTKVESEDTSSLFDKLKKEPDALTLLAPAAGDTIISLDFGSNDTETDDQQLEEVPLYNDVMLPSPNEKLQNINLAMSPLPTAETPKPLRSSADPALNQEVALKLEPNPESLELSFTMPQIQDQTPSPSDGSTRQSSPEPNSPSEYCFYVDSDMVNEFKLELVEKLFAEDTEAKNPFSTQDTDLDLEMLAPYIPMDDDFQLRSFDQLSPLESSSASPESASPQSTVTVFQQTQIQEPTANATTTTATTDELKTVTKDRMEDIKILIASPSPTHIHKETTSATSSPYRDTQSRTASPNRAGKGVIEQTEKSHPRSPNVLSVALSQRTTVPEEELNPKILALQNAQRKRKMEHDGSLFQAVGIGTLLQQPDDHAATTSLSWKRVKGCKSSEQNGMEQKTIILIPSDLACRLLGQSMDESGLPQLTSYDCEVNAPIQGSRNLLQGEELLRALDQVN

Consider `COP(=O)(NC(C)=O)SC` (stereo not given), for which the result in test [1], in test [2], in [3], in [4], in [5] and in test [6] was inactive. The call in test [7], in test [8], in test [9], in test [10], in [11] and in [12] was inactive. The compound was called inactive in [13], in [14], in test [15] and in test [16].

As to `CNC(=O)ON=C(C)SC`, the outcome in [1], in [2], in test [3], in test [4], in test [5] and in test [6] was inactive. Besides, the outcome in test [7], in [8], in [9], in [10], in test [17] and in [11] was inactive. For the same compound, the outcome in test [12], in test [13], in test [14] and in [15] was inactive.

For `CCNc1nc(Cl)nc(NC(C)(C)C#N)n1`, the result in test [1], in [2], in [3], in test [4], in test [5] and in test [6] was inactive. The compound was called inactive in test [7], in test [8], in test [9], in test [10], in test [11] and in [12]. Also, the call in test [18], in test [13], in test [15] and in test [16] was inactive.

On to `C#CCC1=C(C)C(OC(=O)C2C(C=C(C)C)C2(C)C)CC1=O` (stereo not given), for which the AC50 is 78.6 µM (active) in [1]; 50 µM (active) in test [3]; 90.3 µM (active) in test [7]; 77.1 µM (active) in [8]; 73.2 µM (active) in [9]; 90.5 µM (active) in test [11]. Also, the AC50 in [13] is 50 µM (active); in [14], 74.8 µM (active); in [15], 72.2 µM (active); in test [16], 4.27 µM (active). Also, the compound was classed as inactive in test [2], in test [4], in [5], in test [6], in [19] and in test [12].

Consider `CCCSP(=O)(OCC)Oc1ccc(Br)cc1Cl` (stereo not given), for which the result in test [1], in [2], in test [3], in [4], in test [5] and in [6] was inactive. Besides, the compound was called inactive in test [7], in test [8], in [9], in test [19], in [11] and in [12]. Also, the result in test [13], in test [14], in test [15] and in [16] was inactive.
